Laboratory results reported in PubChem BioAssay.

Tested on: Fibrinogen (Alexa647-labelled)
Assay: Alexa647-fibrinogen binding to printed small molecules – biochemical, small-molecule microarray, 635/667 nm fluorescence, artefact control for SMM control-protein annotation, profiling panel (AID 1131);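 also: z-score merges 667 nm fluorescence with per-spot signal-to-noise over triplicate slides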
Conditions: fibrinogen-A647 binding fluorescence, higher = more signal

Question: For `CC(C)N1CC=CC23O[C@@H]4C=CCOC(=O)[C@@H]4[C@H]2C(=O)N(CCCCCO)[C@@H]3C1=O` (stereo partly drawn), which composite z-score is on record?
Answer: Its composite z-score is -1.86.

Question: Which composite z-score does the source give for `[N-]=[N+]=Nc1ccccc1C[C@@]1(C(=O)N2CCCCC2)N=C(c2ccc(OCCCO)cc2)O[C@@H]1c1ccccc1` here?
Answer: Its composite z-score is 0.95.

Question: Which composite z-score does the source give for `OCC1C=C(/C=C/c2ccccc2)CN1Cc1ccccc1Br` (stereo not drawn) here?
Answer: Its composite z-score is 0.891.

Question: Which composite z-score does the source give for `C=CC[C@@]1(C(=O)N2CCCCC2)N=C(c2ccc(OCCCO)cc2)O[C@@H]1c1ccccc1N=[N+]=[N-]` here?
Answer: The composite z-score was 0.957.

Question: How did the composite z-score turn out when `CO[C@H]1O[C@H](CO)[C@@H](OC(=O)Nc2ccc(Oc3ccccc3)cc2)[C@H](OC(=O)Nc2ccc3c(c2)OCO3)[C@@H]1OC(=O)Nc1ccc2c(c1)OCO2` was run?
Answer: The composite z-score was 0.85.

Question: `COCCOC(=O)N1C(=O)[C@@]2(c3ccccc31)[C@H](C(=O)N1CCc3cc(OC)c(OC)cc3C1)[C@H]1C(=O)O[C@H](c3ccccc3)[C@H](c3ccccc3)N1[C@@H]2c1ccc(O)cc1` was tested. Which composite z-score did it give?
Answer: Its composite z-score is 0.864.

Question: `CCCCC(=C=CC[C@@H](O)c1cccc(OCCO)c1)C[C@@H](O)c1ccccn1` was tested. Which composite z-score did it give?
Answer: The composite z-score was 0.837.

Question: How did the composite z-score turn out when `CCOC(=O)C[C@H]1[C@H](OC(=O)c2cc3ccccc3oc2=O)[C@@H](NC(=O)CC(C)C)c2cc(OCCCO)ccc2N1C(=O)c1ccccc1` was run?
Answer: The composite z-score was 0.595.

Question: How did the composite z-score turn out when `CC(C)(C)OC(=O)CC[C@@]1(C(=O)N2CCCCC2)N=C(c2ccc(OCCCO)cc2)O[C@@H]1c1ccccc1` was run?
Answer: The composite z-score was 1.02.

Question: How did the composite z-score turn out when `Cc1ccc(S(=O)(=O)N2C[C@@H](C(=O)O)[C@H](Sc3ccccc3)C[C@H]2c2ccccc2)cc1` was run?
Answer: The composite z-score was 1.06.

Question: How did the composite z-score turn out when `O=C1[C@H]2C=C(Br)[C@H](C[C@@H]2OCCCCCCO)[C@@]12CO2` was run?
Answer: The composite z-score was -1.94.

Question: For `COc1ccc(C(=O)Nc2cccc(CN3C(=O)[C@]4(O[C@H](CCn5cc(CCO)nn5)[C@@H]([Si](C)(C)c5ccc(OC)cc5)[C@@H]4C)c4ccccc43)c2)cc1`, which composite z-score is on record?
Answer: The composite z-score was 0.757.

Question: For `C=C[C@H](C)[C@@H](OC(=O)Nc1ccc(SC)cc1)c1ccc(O)c2ccccc12`, which composite z-score is on record?
Answer: The composite z-score was 0.294.

Question: How did the composite z-score turn out when `COCCOC(=O)N1C(=O)[C@@]2(c3cc(C#CC4(O)CCCCCC4)ccc31)[C@H](C(=O)Nc1nc3ccccc3s1)[C@H]1C(=O)O[C@H](c3ccccc3)[C@H](c3ccccc3)N1[C@@H]2c1ccccc1OCCO` was run?
Answer: Its composite z-score is 0.981.

Question: `C=CCC(OC(C)=O)[C@@H]1[C@@H](N(Cc2ccc(-c3ccccc3)cc2)C(=O)Cc2ccc(F)cc2)c2cc(OCCCO)ccc2N1C(=O)c1ccc2ccccc2c1` (stereo partly drawn) was tested. Which composite z-score did it give?
Answer: The composite z-score was -0.163.

Question: With `CN(C)CCCC[C@@H]1NC(=O)[C@H]2C[C@@H](C(=O)NCCCCCN)[C@@H](c3cccc(OCCO)c3)N2C1=O` as the molecule, how does the composite z-score read?
Answer: The composite z-score was 1.01.

Question: With `C=CC[C@]1(C(=O)NCc2ccccc2)N=C(c2ccc(OCCCO)cc2)O[C@H]1c1ccccc1CN=[N+]=[N-]` as the molecule, how does the composite z-score read?
Answer: Its composite z-score is 1.02.

Question: For `O=C(CS)NCCCCCNC(=O)[C@@H]1C[C@@H]2C(=O)NCC(=O)N2[C@@H]1c1ccc(O)cc1`, which composite z-score is on record?
Answer: The composite z-score was -0.135.

Question: Which composite z-score does the source give for `C=CCC(OC(C)=O)[C@@H]1[C@@H](N(Cc2ccc(-c3cccc(C(F)(F)F)c3)o2)C(=O)c2cccc3ccccc23)c2cc(OCCCO)ccc2N1C(=O)Cc1ccc2ccccc2c1` (stereo partly drawn) here?
Answer: Its composite z-score is 0.702.

Question: With `C=CCC(OC(C)=O)[C@@H]1[C@@H](N(Cc2ccc(-c3cccc(C(F)(F)F)c3)o2)C(=O)Cc2ccc(OC)cc2)c2cc(OCCCO)ccc2N1C(=O)c1ccc2ccccc2c1` (stereo partly drawn) as the molecule, how does the composite z-score read?
Answer: Its composite z-score is -1.

Question: How did the composite z-score turn out when `CC(C)CN1C(=O)[C@@]2(c3ccc([N+](=O)[O-])cc3)CC(=O)N(C3CCCCC3)[C@@H]2c2ccc(CO)cc21` was run?
Answer: The composite z-score was -1.05.

Question: With `O=C1C2C=CC(C(O)C=Cc3ccc([N+](=O)[O-])cc3)N(n3cnnc3)C2C(=O)N1Cc1ccccc1` (stereo not drawn) as the molecule, how does the composite z-score read?
Answer: Its composite z-score is 0.699.

Question: With `O=C1O[C@H](c2ccccc2)[C@H](c2ccccc2)N2[C@H]1[C@@H](C(=O)NC[C@H](O)c1ccccc1)[C@]1(C(=O)Nc3ccc(C#CC4=CCCCC4)cc31)[C@H]2c1ccccc1OCCO` as the molecule, how does the composite z-score read?
Answer: The composite z-score was 0.86.

Question: Which composite z-score does the source give for `O=C1NC(=O)C2C1C=CC(C(O)c1ccc(I)cc1)N2Nc1ccc(Cl)cc1Cl` (stereo not drawn) here?
Answer: Its composite z-score is 0.978.

Question: How did the composite z-score turn out when `CC(C)CCC[C@@H](C)[C@H]1CC[C@@]2(C)C3=C(CC[C@]12C)[C@@]1(C)CC[C@H](OC(=O)c2ccc(C(F)(F)F)nc2)C(C)(C)C1CC3` (stereo partly drawn) was run?
Answer: Its composite z-score is 0.723.

Question: For `CC(C)(C)OC(=O)CC[C@]1(C(=O)NCCN2CCOCC2)COC(c2ccc(OCCCO)cc2)=N1`, which composite z-score is on record?
Answer: Its composite z-score is 0.46.

Question: How did the composite z-score turn out when `CN1C(=O)C2C=CC(C(O)c3ccccc3)N(N3CCCCC3)C2C1=O` (stereo not drawn) was run?
Answer: Its composite z-score is 0.412.

Question: Which composite z-score does the source give for `CC[C@@H]1C=C(C(=O)O)[C@H](c2cccc3ccccc23)N1S(=O)(=O)c1ccc(C)cc1` here?
Answer: The composite z-score was 0.159.
